About 83,000 compounds went through this panel and 20% of them were active in at least one assay; those are over-represented in the sample as a whole.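 Values shown are percent growth following 48 h exposure of cells in 96-well plates to a single concentration of compound; below 10 was considered active.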 A number with no mark means an inactive call. The source made the active and inactive calls.
Assays:
Assay in all cases: NCI-60 one-dose screen, 48 h (100 = growth as untreated, 0 = no growth, -100 = all killed)
[1] = test system: SR leukemia; details: 10 µM unless noted
[2] = test system: RPMI-8226 leukemia; details: 10 µM unless noted
[3] = test system: OVCAR-8 ovarian; details: 10 µM unless noted
[4] = test system: OVCAR-5 ovarian; details: 10 µM unless noted
[5] = test system: OVCAR-4 ovarian; details: 10 µM unless noted
[6] = test system: SK-OV-3 ovarian; details: 10 µM unless noted
[7] = test system: IGROV1 ovarian; details: 10 µM unless noted
[8] = test system: OVCAR-3 ovarian; details: 10 µM unless noted
[9] = test system: HS 578T breast; details: 10 µM
[10] = test system: NCI/ADR-RES ovarian; details: 10 µM unless noted
[11] = test system: T-47D breast; details: 10 µM unless noted
[12] = test system: BT-549 breast; details: 10 µM unless noted
[13] = test system: MDA-MB-435 melanoma; details: 10 µM unless noted
[14] = test system: SW-620 colon; details: 10 µM unless noted
[15] = test system: MCF7 breast; details: 10 µM unless noted
[16] = test system: HCT-116 colon; details: 10 µM unless noted
[17] = test system: HCC-2998 colon; details: 10 µM unless noted
[18] = test system: KM12 colon; details: 10 µM unless noted

Structure (SMILES) | growth [1] | growth [2] | growth [3] [%] | growth [4] [%] | growth [5] | growth [6] | growth [7] | growth [8] | growth [9] | growth [10] [%] | growth [11] | growth [12] | growth [13] | growth [14] | growth [15] | growth [16] | growth [17] | growth [18]
CC(=O)c1ccc(Nc2nc(Cl)nc(Oc3c(Cl)cccc3Cl)n2)cc1 | 82.3% | 70% | 92.5 | 105 | 67.2% | 100% | 89.1% | 90.9% | 74.3% | 93.6 | 79.8% | 84.7% | 89.9% | 88.6% | 74.9% | 84.9% | 106% | 98%
CCOc1ccc([C@@H]2[C@@H](Oc3ccccc3)C(=O)N2c2cc(OC)c(OC)c(OC)c2)cc1 | 5.44% (active) | 5.16% (active) | 24.2 | 43 | 43.9% | 29.6% | 21.5% | -8.31% (active) | 34.6% | 14 | 91.8% | -18.2% (active) | -25% (active) | 20.8% | 16.9% | -3.96% (active) | 16.2% | 11.5%
O=C1/C(=C\c2cccn2Cc2ccc(Cl)cc2)c2ccccc2N1c1c(Cl)cccc1Cl | 75.3% | 76.1% | 85.2 | 86.8 | 40.2% | 86.7% | 63% | 82.3% | 97.2% | 78.3 | 25.1% | 94.5% | 106% | 91.5% | 12.8% | 77% | 79.8% | 54.3%
CCN(CC)CCCC(C)Nc1cnc(C(=O)Nc2cccc3ccc(OC)nc23)cn1 (stereo not drawn) | -5.71% (active) | 23.8% | 68.2 | 91.3 | 98.1% | 87% | 78.3% | -30.7% (active) | 69.5% | 76.1 | 83.9% | 83.2% | -58.2% (active) | 2.12% (active) | 20.1% | -36% (active) | 90.9% | 36.3%
Cc1cccc(C(=O)O)n1 | 120% | -8.6% (active) | 74.4 | 100 | 101% | 119% | 72% | 115% | 118% | 107 | 106% | 109% | 95.8% | 103% | 104% | 99.2% | 98.7% | 110%
NC(=O)c1noc(C(=O)c2ccccc2)c1N | 90.8% | 99.4% | 97.3 | 100 | 89.4% | 107% | 90.4% | 96.9% | 112% | 112 | 100% | 98.2% | 95.6% | 101% | 97.3% | 85.4% | 119% | 98.7%
O=C(N=Nc1c(Cl)c(O)c2ccccc2c1O)C(=O)Nc1cccc(C(F)(F)F)c1 | 32.2% | 76.9% | 83.6 | 118 | 66.9% | 89.6% | 39.3% | 24.7% | 83.8% | 71 | 44.9% | 69% | -29.3% (active) | 63.6% | -4.71% (active) | 33.1% | 96.2% | 53.6%
CC(C)NCCCCCNc1cc(O)cc2cccnc12 | 22.5% | 66.6% | 31.3 | 98.8 | -5.19% (active) | 65.6% | 32.2% | 28.3% | 88.8% | 100 | 31.3% | 104% | 101% | 83.1% | 43.3% | 65.5% | 54.6% | 100%
Clc1cn2cc(-c3ccc(Cl)c(Cl)c3Cl)nc2s1 | 75.5% | 108% | 99.5 | 87.8 | 100% | 103% | 55.7% | 101% | 104% | 110 | 71.8% | 129% | 88.1% | 111% | 87.8% | 96.9% | 106% | 111%
Cc1ccc(N=CNN=C(N)N)cc1 | 76.9% | 99.4% | 91 | 99.5 | 94.5% | 104% | 103% | 112% | 140% | 108 | 98.8% | 108% | 112% | 108% | 99% | 103% | 108% | 107%
O=C1/C(=C\c2cccn2Cc2ccc(F)cc2)c2ccccc2N1c1c(Cl)cccc1Cl | 76% | 74.6% | 81.5 | 81.9 | 34.1% | 96.2% | 55.8% | 80.7% | 92.9% | 76.1 | 19% | 95.6% | 107% | 92% | 12.6% | 70.8% | 81.5% | 54.4%
COc1cccc(/C=N/N=C(N)N)c1 | 93% | 104% | 100 | 89.7 | 91.5% | 111% | 107% | 105% | 113% | 103 | 97.5% | 114% | 114% | 98% | 100% | 99.9% | 107% | 96.4%
O=C(Oc1c(Cl)c(Cl)c(Cl)c(Cl)c1Cl)C1CCCN1C(=O)OCc1ccccc1 (stereo not drawn) | 30.1% | 6.32% (active) | 34.7 | 94.9 | 51% | 46.4% | 37.3% | 79.1% | 73.2% | 27.6 | 2.01% (active) | 54.9% | 84.2% | 22.2% | 29.6% | 15.9% | 49.1% | 23.6%
COc1ccc(-c2nn(-c3cccc(Cl)c3)cc2/C=C2\C(=N)N(c3ccccc3)N=C2N)cc1 | 17.9% | 47.3% | 42.3 | 39.8 | 71.6% | 91.3% | 27.9% | 38.8% | 82.1% | 34.7 | 28.6% | 101% | 31.3% | 32.5% | 26.6% | 51.3% | 0.0499% (active) | -25.2% (active)
CCOCC(O)(c1ccc(Cl)cc1)c1ccc(Cl)cc1 | 100% | 107% | 103 | 84.4 | 112% | 105% | 101% | 112% | 109% | 99.7 | 98.5% | 115% | 102% | 97.4% | 110% | 93% | 109% | 90.4%
O=c1cc(N2CCOCC2)oc2c(-c3ccc4c(c3)OCCO4)csc12 | 13.9% | -0.399% (active) | 13.8 | 18.1 | 11.5% | -17.3% (active) | -9.54% (active) | 19.1% | -7.53% (active) | 16.5 | -15% (active) | 5.39% (active) | 14.7% | 37.6% | 7.92% (active) | 14.4% | 33.2% | 31.7%

From PubChem BioAssay (NCI)
